Several values for one entry are separate records, joined by “and”; a condition that tells them apart may be missing. Identical values can stand only once. Results filed as inconclusive are left out. Where a call stands in place of a potency, no number is given. Values without a mark were called inactive. Activity calls are given as the source filed them. Calls follow the shape of the dose curve; as a rule, active = well fitted curve in the direction sought with a large enough effect; inconclusive = small, poorly fitted or top-dose-only effect, or another doubt; inactive = no such curve, though single readings can be large; an effect the other way counts as inactive or inconclusive.
Assays:
[1] = molecular target: Cellular tumor antigen p53 (Homo sapiens) (UniProt P04637); experiment: Primary qHTS for small molecule compounds that upregulate eGFP-tagged delta133p53alpha (in N-terminal) cells. (AID 2060322); conditions: NCI-H358 eGFP-delta133p53alpha fluorescence, 24 h; activation: active compounds read high; also: nearly all actives have a fitted effect of over 75% in size; also: potency is read from the fitted curve at half-maximal effect
Outline: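 NCI-H358 cells pre-induced 24 h with 10 ng/ml doxycycline to express N-terminal eGFP-delta133p53alpha, then dosed 24 h at 37C without doxycycline; fixed, Hoechst-stained, GFP intensity by laser scanning cytometry, normalized to DMSO (0%) and 57.5 uM 5-azacytidine (100%).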

[2] = molecular target: Aldehyde dehydrogenase, mitochondrial (Homo sapiens) (UniProt P05091); experiment: qHTS for Inhibitors of the Aldehyde Dehydrogenase Family (ALDH2) Primary screen (AID 2061308); conditions: ALDH2 enzyme inhibition qHTS, 1536-well; series mostly up to 56 µM; also: nearly all actives have a fitted effect of over 55% in size
[3] = molecular target: Retinaldehyde dehydrogenase 3 (Homo sapiens) (UniProt P47895); experiment: qHTS for Inhibitors of the Aldehyde Dehydrogenase Family (ALDH1A3) Primary screen (AID 2061315); conditions: ALDH inhibition qHTS; series mostly up to 56 µM

Chain of Cellular tumor antigen p53 (Homo sapiens) (P04637 whole entry, looked up): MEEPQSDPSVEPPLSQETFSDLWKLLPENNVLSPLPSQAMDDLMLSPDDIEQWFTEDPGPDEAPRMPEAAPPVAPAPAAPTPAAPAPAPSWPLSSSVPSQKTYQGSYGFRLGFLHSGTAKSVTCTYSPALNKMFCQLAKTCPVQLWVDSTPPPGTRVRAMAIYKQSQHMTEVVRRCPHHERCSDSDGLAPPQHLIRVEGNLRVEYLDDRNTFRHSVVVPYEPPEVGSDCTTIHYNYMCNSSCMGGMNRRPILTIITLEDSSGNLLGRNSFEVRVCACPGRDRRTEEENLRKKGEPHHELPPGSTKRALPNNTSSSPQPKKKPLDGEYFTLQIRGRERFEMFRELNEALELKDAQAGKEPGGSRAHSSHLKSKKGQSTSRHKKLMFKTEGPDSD

| Structure (SMILES) | activation [1] | Potency [2] | Potency [3] | Potency [1] | activity change, negative = inhibition [2] | activity change, negative = inhibition [3] |
| --- | --- | --- | --- | --- | --- | --- |
| Cc1ccc2c(n1)Oc1ccc(C(C)C(=O)OCC(=O)N(C)C)cc1C2 (stereo not given) | -12.6% and -10.9% | inactive | inactive |  |  |  |
| COC1C(OC(=O)/C=C/C=C/C=C/C=C/C(=O)O)CCC2(CO2)C1C1(C)OC1CC=C(C)C (stereo not given) | 10.7% | inactive | inactive |  |  |  |
| O=C(/C=C\c1ccc(O)cc1)N[C@@H](Cc1ccc(O)cc1)C(=O)O | 17.9% | inactive | inactive |  |  |  |
| CCN1CCN(Cc2ccc(NC(=O)c3ccc(C)c(Oc4ccnc5[nH]ccc45)c3)cc2C(F)(F)F)CC1 |  | inactive | inactive | 14.8 µM (active) |  |  |
| CC1=C2C(=O)C=C(CO[C@@H]3O[C@H](CO)[C@@H](O)[C@H](O)[C@H]3O)[C@@H]2[C@H]2OC(=O)[C@H](C)[C@@H]2[C@@H](O)C1 | -7.63% | inactive | inactive |  |  |  |
| C=C1[C@H]2CCC3[C@]4(C)CCC[C@@](C)(C(=O)O)C4CC[C@]3(C2)[C@H]1OC(C)=O (stereo not given in full) | -17.6% | inactive | inactive |  |  |  |
| O=C(Nc1cccc2cccnc12)c1ccc(N2C(=O)[C@@H]3C4C=CC(C4)[C@@H]3C2=O)cc1 | 2.33% | inactive | inactive |  |  |  |
| Nc1ncnc2c([C@@H]3N[C@H](CO)[C@@H](O)[C@H]3O)c[nH]c12 | -8.93% | inactive | inactive |  |  |  |
| COC1OC(O)C2(CCC3(O2)C(C)CC2OC(=O)C4(C)CCCC3(C)C24)C1O (stereo not given) | 9.92% | inactive | inactive |  |  |  |
| CC1=C2C[C@@]3(C)C(CCC[C@@H]3C)C(O)C2(O)OC1=O (stereo not given in full) | 0% | inactive | inactive |  |  |  |
| CC(=O)O[C@@H](CO[C@@H]1O[C@H](CO)[C@H](O)[C@H](O)[C@H]1O)[C@]1(C)C=C2CC[C@@H]3C(C)(C)[C@@H](O)CC[C@@]3(C)[C@@H]2CC1 | 18.3% | inactive | inactive |  |  |  |
| CC1(C)CC[C@]2(C(=O)O[C@@H]3O[C@H](CO)[C@@H](O)[C@H](O)[C@H]3O)CC[C@]3(C)C(=CCC4[C@@]5(C)C[C@H](O)[C@H](O[C@@H]6O[C@H](C(=O)O)[C@@H](O)[C@H](O)[C@H]6O)[C@@](C)(CO)C5CC[C@]43C)C2C1 (stereo not given in full) | -11.6% |  |  |  | 12.5% [at 11.2 µM] | 11% [at 11.2 µM] |
| CC(CCC1(O)OC2CC3C4CCC5CC(O[C@@H]6O[C@H](CO)[C@@H](O)[C@H](O)[C@H]6O[C@@H]6OC[C@@H](O)[C@H](O)[C@H]6O)C(O)CC5(C)C4CCC3(C)C2C1C)CO[C@@H]1O[C@H](CO)[C@@H](O)[C@H](O)[C@H]1O (stereo not given in full) | -5.36% | inactive | inactive |  |  |  |
| C[C@@H]1O[C@@H](O[C@@H]2[C@@H](O[C@@H]3O[C@@H](C)[C@H](O[C@@H]4OC[C@H](O)[C@H](O[C@@H]5OC[C@@H](O)[C@H](O)[C@H]5O)[C@H]4O)[C@@H](O[C@@H]4OC[C@](O)(CO)[C@H]4O)[C@H]3O)[C@H](OC(=O)[C@]34CCC(C)(C)C[C@H]3C3=CCC5[C@@]6(C)C[C@H](O)[C@H](O[C@@H]7O[C@H](CO[C@@H]8OC[C@H](O)[C@H](O)[C@H]8O)[C@@H](O)[C@H](O)[C@H]7O)C(C)(C)C6CC[C@@]5(C)[C@]3(C)C[C@H]4O)OC[C@H]2O)[C@H](O)[C@H](O)[C@H]1O (stereo not given in full) | -8.4% |  |  |  | 17% [at 11.2 µM] | 8.86% [at 11.2 µM] |
| CC(=O)O[C@@H]1C(O)C[C@@]2(C)C(CC[C@@H](C)C23Cc2c(O)cc4c(c2O3)CNC4=O)C1(C)C (stereo not given in full) | -14.5% | inactive | inactive |  |  |  |
| CC(C)c1cc(C(=O)N2CC[C@@H](NC(=O)C3CC3)C2)n[nH]1 | -7.67% | inactive | inactive |  |  |  |
| CC(=O)c1ccc2c(c1)C(O)C(C(C)(C)O)O2 (stereo not given) | -6.11% | inactive | inactive |  |  |  |
| C/C=C(/C)C(=O)O[C@@H]1C[C@@H](OC(=O)/C(C)=C\C)[C@@]2(C)C3C(=O)C=C(C)C2C3C1(C)C | -3.57% | inactive | inactive |  |  |  |
| C[C@@H]1O[C@@H](OC[C@H]2O[C@@H](OCCc3ccccc3)[C@H](O)[C@@H](O)[C@@H]2O)[C@H](O)[C@H](O)[C@H]1O | -8.4% | inactive | inactive |  |  |  |
| C=C(C)C(=O)OC1CC(CO)CCC/C(CO)=C/C2OC(=O)C(=C)C21 (stereo not given) |  | inactive | inactive | 14.8 µM (active) |  |  |

From PubChem BioAssay (NCATS)
